The values below come from PubChem BioAssay (NCI).

This is part of a sample that, as a whole, favours compounds with a hit. Of some 83,000 tested, about 20% had one in any assay.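 Method: cells in 96-well plates; compound added at one concentration; 48 h incubation; percent growth measured; values under 10 scored active.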 Unmarked numbers belong to inactive results. Active and inactive are the calls of the source.

What all share (test): NCI-60 one-dose screen, 48 h (100 = growth as untreated, 0 = no growth, -100 = all killed)
Common to all, as to details: 10 µM unless noted

Test [1] relates to HCT-15 colon.
Test [2] concerns HT29 colon.
In test [3] the test system is SNB-75 CNS.
For test [4], the system named is SNB-19 CNS.
In test [5] the test system is U251 CNS.
Test [6] concerns PC-3 prostate.
The test system of test [7] is SK-MEL-5 melanoma.
Test [8] relates to UACC-62 melanoma.
Test [9] concerns LOX IMVI melanoma.
Test [10] deals with SK-MEL-28 melanoma.
In test [11] the test system is SK-MEL-2 melanoma.
Test [12] has as its system EKVX NSCLC.
Test [13] deals with SN12C renal.
Test [14] concerns UO-31 renal.
Test [15] concerns TK-10 renal.
In test [16] the test system is ACHN renal.
The test system of test [17] is CAKI-1 renal.
Test [18] deals with A498 renal.
Test [19] relates to CCRF-CEM leukemia.
Test [20] relates to MOLT-4 leukemia.

For the molecule `Nc1c(C(=O)Nc2cccc3ncccc23)sc2nc3c(cc12)CN(Cc1ccccc1)CC3`, the growth in [1] was 74.2%; in test [2], 81.7%; in test [3] it was 84.2%; in test [4], 82.3%; in [5], 88%; in test [6], 77%. Also, the growth was 19.2% in test [7]; 53.5% in test [8]; 88.6% in test [9]; 81.7% in test [10]; 57.3% in [11]; 76.4% in [12]. In addition, the growth in [13] is 82.1%; in test [14], 70.2%; in [15] it was 89.4%; in test [16], 88.6%; in test [17], 74.1%; in test [18] it was 72.1%. In addition, the growth is 69.6% in test [19] and 48.5% in test [20].

For `COC1/C=C/OC2(C)Oc3c(C)c(O)c4c(O)c(c(/C=N/N(c5ccccc5)c5ccccc5)c(O)c4c3C2=O)NC(=O)C(C)=C/C=C/C(C)C(O)C(C)C(O)C(C)C(OC(C)=O)C1C` (stereo not given), the growth in test [1] is 41.4%; in test [2], 45.5%; in [3], 66.9%; in test [4], 71.2%; in test [5], 41.8%; in test [6], 38.7%. Also, the growth is -98.8% (active) in [7]; 48.3% in test [8]; 47.4% in test [9]; 39.1% in [10]; 82.2% in [11]; 67% in [12]. The growth in test [13] is 70.9%; in test [14], 65.8%; in test [15] it was 55.8%; in test [16] it was 65%; in test [17] it was 66.8%; in test [18], 91.3%. The values for the growth in [19] and in test [20] were 21.7% and 35.1%, respectively.

As for `CN1C(=O)N2CN3CCCN(C3)CN3C(=S)NC1C23` (stereo not given), the growth in test [1] is 103%; in test [2], 95.2%; in test [3], 93.4%; in test [4], 99.3%; in test [5], 101%; in [6], 98.4%. Moreover, the growth is 100% in test [7]; 101% in [8]; 98.7% in test [9]; 119% in [10]; 108% in test [11]; 104% in test [12]. Also, the growth in test [13] was 97.7%; in [14] it was 99.5%; in test [15], 108%; in test [16] it was 118%; in test [17], 98%; in [18] it was 98.9%. In addition, the growth in test [19] was 90.2%; in [20], 111%.

Regarding `CCNC(=O)N1CCc2c(Br)c3c(c(OC)c2C1Cc1ccc(OC)cc1)OCO3` (stereo not given), the growth in [1] was 24.6%; in [2], 14.4%; in test [3], -7.7% (active); in test [4], 49.7%; in [5], 32.3%; in test [6] it was 27.9%. For the same molecule, the growth is 28.9% in [7]; 20.7% in test [8]; 32.6% in test [9]; 55.9% in [10]; 15.4% in test [11]; 54.4% in test [12]. Moreover, the growth is 49.9% in test [13]; 40.2% in [14]; 65.6% in [15]; 33.6% in [16]; 18.6% in test [17]; -12.4% (active) in [18]. In addition, the growth is 31.5% in test [19] and 23.6% in [20].

With `CS(=O)(=O)c1ccc(-c2nc3ccccc3n2CC(=O)N/N=C/c2ccccc2)cc1`, the growth in [1] was 100%; in test [2], 88.5%; in test [3], 96.5%; in [4] it was 107%; in test [5], 109%; in test [6], 96.9%. The growth in test [7] was 100%; in test [8] it was 94.4%; in test [9], 107%; in test [10], 103%; in test [11], 99.7%; in test [12] it was 92.9%. Besides, the growth is 108% in [13]; 76.3% in test [14]; 103% in test [15]; 101% in test [16]; 89.4% in test [17]; 111% in test [18]. Moreover, the growth in test [19] is 104%; in [20], 117%.

Take `Cc1nc2ccccc2c(/C=C/c2ccc(F)cc2)c1C(=O)/C=C/c1ccccc1`: the growth was -4.2% (active) in test [1]; 3.31% (active) in test [2]; 12.1% in test [3]; 38.2% in [4]; -7.24% (active) in test [5]; 29.8% in test [6]. In addition, the growth in test [7] is 27.4%; in test [8], 26.1%; in test [9], -82.5% (active); in [10], 19.4%; in [11], 14.2%; in [12], 38.2%. The growth was 22.2% in test [13]; 27.4% in test [14]; 23.2% in test [15]; 11.6% in [16]; 24.7% in [17]; 55.5% in test [18]. For the same molecule, the figures for the growth in test [19] and in [20] were 7.91% (active) and 4.66% (active), respectively.

In the case of `CC1(C)CC[C@]2(CO)CC[C@]3(C)[C@](O)([C@H](O)C[C@@H]4[C@@]5(C)CCCNC(C)(C)[C@@H]5CC[C@]43C)[C@@H]2C1`, the growth in test [1] was 88.5%; in [2], 20.6%; in [3], 88.7%; in [4] it was 103%; in test [5] it was 79.6%; in test [6], 75.9%. The growth was 96.8% in test [7]; 103% in test [8]; 87.8% in [9]; 100% in [10]; 106% in test [11]; 107% in test [12]. Further, the growth in test [13] is 90%; in test [14], 73%; in [15], 103%; in test [16] it was 108%; in test [17], 97.5%; in test [18], 83.6%. Also, the growth was 74.6% in test [19] and 46% in test [20].

Turning to `O=C(Nc1ccccc1O)c1ccc(CNc2ccnc(C(F)(F)F)c2)cc1`, the growth in test [1] is 67.5%; in test [2], 75.8%; in test [3] it was 55.9%; in test [4] it was 68%; in test [5], 60.3%; in test [6] it was 57.7%. For the same molecule, the growth in [7] was 38.1%; in [8], 32.8%; in test [9], 52.7%; in [10] it was 69.9%; in [11] it was 52.4%; in test [12], 52.7%. Also, the growth in test [13] is 48.8%; in test [14], 29.2%; in [15] it was 96.2%; in [16] it was 43%; in test [17], 29.6%; in test [18], 66.4%. The growth in test [19] was -8.29% (active); in [20] it was 9.24% (active).
